Screening results as filed in PubChem.
An excerpt weighted towards active compounds, which were near 1% of everything screened.
ugtP null kill: growth inhibition of ugtP-null S. aureus, primary screen, RN4220 ugtP deletion, OD600 | AID 1259309, 2017 | 330,000 tested, 0.54% active | growth inhibition, % (test concentration not listed) | 16 h; in the data active means growth inhibition above about 68%;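 further: plate controls were untreated wells for no effect and antibiotic for full effect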
SSB-PriA inh: inhibitors of Klebsiella pneumoniae PriA binding to SSB C-terminal tail, primary screen, biochemical, AlphaScreen. inhibition, % at 33 µM. AID 1272365, 2023. 430,000 tested, 0.6% active. PriA–SSB C-terminal tail interaction (Klebsiella pneumoniae). AlphaScreen SSBct-PriA binding, biotinylated peptide; in the data active means inhibition mostly above about 37%, no sharp cut-off; inactive means mostly below about 20%;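 further: plate controls were negative control peptide for no effect and reference peptide for full effect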
Sa RN4220 lethal: growth inhibition of S. aureus RN4220, primary screen, OD600. 16 h. inhibition, % (no concentration beside the values). 330,000 tested, 0.33% active; in the data active means inhibition above about 85%;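 further: plate controls were untreated cells for no effect and reference antibiotic for full effect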
An asterisk follows results filed as active; i = inactive; / = not tested or not shown; ! = not confirmed by another sample.

SMILES	ugtP null kill	SSB-PriA inh	Sa RN4220 lethal
COc1ccccc1-c1ccc(=O)n(CC(=O)N2CCN(C(c3ccccc3)c3ccccc3)CC2)n1	/	-11	/
CCC(CO)Oc1cc(NCc2ccc(Cl)cc2)c2ncn(C(C)C)c2c1 (stereo not drawn)	7	4	6
Cc1cc(N)nc(Nc2ccc(C(N)=O)cc2)n1	/	-6	/
CCOC(=O)c1csc(NC(=O)C2CCN(S(=O)(=O)c3ccc(C)cc3)CC2)n1	/	-10	/
O=C(Nc1cccc(NC(=O)c2cccc(F)c2)n1)c1cccc(F)c1	19	-16	90*
CC(=O)N1N=C(c2ccc([N+](=O)[O-])cc2)CC1c1ccccc1Cl (stereo not drawn)	-6	45*	-1
COc1ccccc1-c1cn2nnc(C(=O)NCc3c(C)noc3C)c2c(=O)[nH]1	/	25*	/
CC(C)(C)C(=O)OCc1nc(-c2ccc(Cl)cc2)cs1	92*	-8	1
COc1ccc(Cc2c(Cl)ncnc2Cl)cc1	4	-13	4
CCc1cccc(NC(=O)CNC(=O)N2CC(=O)Nc3ccccc32)c1	9	-14	-1
CCc1nnc(-c2ccc(NC(=O)C(C)(C)C)cc2)o1	/	7	/
Cc1nc2ccccn2c1C(=O)NCC(O)c1ccc2c(c1)CCO2 (stereo not drawn)	/	-24	/
CC(=O)c1ccccc1OC(=O)c1ccc(-c2ccccc2)cc1	100*	-7	9
CCCOCc1ccc(O)c2ncccc12	15	54*	15
Cc1ccc(-c2cc3ccccc3nc2N2CCCC2)cc1	89*	-147	-3
COc1cc(C(=O)Nc2nccs2)ncn1	/	-8	/
CC(=O)Nc1nc(-c2ccc(Cl)c(Cl)c2)cs1	/	-12	/
CCCc1ccc(-c2ccc(-c3noc(-c4ccncc4)n3)cc2)nc1	14	6	-6
CCOC(=O)c1cnn(CCO)c1C	/	-24	/
CC(C)c1ccc(NC(=S)Nc2ccc(OC(F)(F)F)cc2)cc1	-18	-11	2
O=C(Oc1ccc(OCc2ccccc2)cc1)c1ccc([N+](=O)[O-])cc1	/	3	/
O=c1c2ccccc2sn1-c1ccc(F)cc1	47	0	29
COC(=O)C1C(O)C(C)C(O)C(C)C=CC=C(C)C(=O)Nc2c(C)c(OC(C)=O)c3c(c2O)C(=O)C(C)=C2OCOC(=C23)C(C)=CC(C)(O)C(O)C(C)C1O (stereo not drawn)	100*	0	99*
Cc1ccc(Sc2ncccc2[N+](=O)[O-])cc1	12	36	-2
CN(Cc1ccco1)Cc1ccc(O)c2ncccc12	2	-5	1
SMILES	ugtP null kill	SSB-PriA inh	Sa RN4220 lethal
Oc1c(Cl)cc(Cl)c2cccnc12	41	83*!	56
Oc1cccc2ccc(/C=C/c3ccccc3Br)nc12	92*	-4	90*
Cc1nc2cc(C(=O)OCC(=O)Nc3cccc(Cl)c3)ccc2n1-c1ccccc1	99*	-20	-3
O=C(Nc1nc(-c2ccccn2)cs1)c1ccc([N+](=O)[O-])s1	/	46	/
COc1ccc(N2CCN(CCCNC(=O)C(=O)c3c[nH]c4ccccc34)CC2)cc1	8	48*	4
O=C(NC(=S)Nc1ccccc1N1CCCC1)c1ccc(F)cc1	79	8	5
O=C(Nc1cnn(CC2CCOCC2)c1)c1ccno1	/	1	/
COc1cnc(-c2ccccn2)nc1N(C)C	-1	98*	7
O=C(NCCc1nc2c(c(C(F)(F)F)n1)COCC2)c1cnn(-c2ccccc2)n1	/	15	/
CC1(C)S[C@@H]2[C@H](NC(=O)Cc3ccccc3)C(=O)N2[C@H]1C(=O)O	100*	-3	100*
O=c1ccc(-c2cccc3ccccc23)nn1Cc1c(F)cccc1Cl	/	-11	/
CCOC(=O)c1nc(Nc2ccc(Nc3ccccc3)cc2)c2ccccc2n1	-27	47*	-2
Cc1c(C)c(C)c(S(=O)(=O)NCCc2ccc3c(c2)CCCN3C)c(C)c1C	/	3	/
O=C(Cn1nc(-c2ccccc2)c2sc(N3CCCC3)nc2c1=O)c1ccccc1	/	5	/
CSC[C@@](C)(O)CNC(=O)Cc1ccsc1	/	-19	/
O=C(O)c1cc(-c2ccc(-c3c(-c4ccc5c(c4)OCO5)noc3-c3ccsc3)cc2)nc2ccccc12	94*	-13	96*
COC1CCN(C(=O)c2cc(C)cs2)CC1	/	-10	/
CCOc1cccc2sc(NC(=O)c3ccccc3S(C)(=O)=O)nc12	/	-5	/
CC(C)(C)NC(=O)C(=O)Nc1nc(-c2ccccn2)cs1	/	101*	/
C=CCN1C(=O)C(C)(C)COc2ccc(NC(=O)c3cc(OC)cc(OC)c3)cc21	/	25	/
CCOC(=O)C1CCCN(C(=O)C2CN(C(=O)c3ccc4c(c3)OCO4)C2)C1 (stereo not drawn)	/	-13	/
CC(C)N1CCc2c(sc(NC(=O)c3ccc(C(=O)c4ccccc4)cc3)c2C(N)=O)C1	/	81*	/
CC(=O)N=c1scc(-c2ccccc2)n1-c1cccc(O)c1	3	-6	6
O=[N+]([O-])c1cc(Cl)cc(C=NNC(=S)Nc2ccc(S(=O)(=O)N3CCOCC3)cc2)c1O	-15	67*	21
CCOc1cc(C(=O)Nc2ccc(-n3nncc3-c3ccc(Br)cc3)cc2)cc(OCC)c1OCC	/	1	/
SMILES	ugtP null kill	SSB-PriA inh	Sa RN4220 lethal
c1ccc(-c2nnc3sc(-c4ccccn4)nn23)cc1	/	45	/
O=C1CCc2ccccc2N1	6	2	11
c1ccc(-c2nn3c(-c4ccncc4)nnc3s2)nc1	/	59*	/
O=C(Nc1ccc(C(F)(F)F)cc1)N1CCC[C@H](Cc2nc(-c3cnccn3)no2)C1	/	1	/
Cc1[nH]c2ccccc2c1C(=O)COC(=O)c1ccc([N+](=O)[O-])s1	96*	45*	90*
CC(C)C[C@@H]1CN=C(N)N1C[C@@H]1CCCN1C[C@@H](C(C)C)N1C[C@@H](Cc2ccccc2)N(CCCC2CCCC2)C1=N	101*	9	101*
Cc1onc(-c2ccccc2Cl)c1C(=O)NCc1c(-c2ccc(F)cc2)nc2n1CCS2	/	12	/
CC(C)COCc1ccc(O)c2ncccc12	8	84*	15
COc1ccc(/C=C/C(=O)OCC(=O)NC2CCS(=O)(=O)C2)cc1 (stereo not drawn)	10	-3	5
Cc1ccccc1NC(=O)NCC(C)(O)c1ccco1 (stereo not drawn)	/	-1	/
O=C(Nc1cccc(Br)c1)[C@@H]1COCC(=O)N1Cc1cccs1	/	1	/
Fc1ccc(Nc2nc(N3CCOCC3)nc(N3CCOCC3)n2)cc1	2	-1	4
Cc1ccnc(NC(=O)NCCCSc2ccc(F)cc2)n1	/	-9	/
C=CCN=c1scc(-c2ccc(OC(F)F)cc2)n1/N=C/c1ccccn1	/	i	/
COc1cccc(-c2nnc3sc(-c4ccccn4)nn23)c1	-10	-20	2
CCOc1cccc2sc(N(CCn3nc(C)cc3C)C(=O)c3ccco3)nc12	/	2	/
Cc1cc(C)c(NS(=O)(=O)c2ccc3c(c2)NC(=O)CCS3)c(C)c1	3	-1	55
CCN1C(=Cc2sc(-c3ccccc3C)c[n+]2C)Sc2ccccc21	/	3	/
CC(=O)N1C2CCC1CC(S(=O)(=O)c1ccccc1)C2 (stereo not drawn)	/	-7	/
